USP7 block: blocks human USP7 ubiquitin-rhodamine cleavage; Q93009; purified USP7, Ub-rhodamine cleavage fluorescence; inhibition, % at 20 µM; actives 0.3% (n = 47,000)
USP30 block: inhibitors of human USP30 deubiquitinase | Q70CQ3 | actives 5.3% (n = 47,000) | inhibition, % at 25 µM | purified USP30, Ub-rhodamine cleavage fluorescence
USP17 block: blocks human USP17 ubiquitin-rhodamine cleavage; A8MUK1; inhibition, % at 50 µM; purified USP17, Ub-rhodamine cleavage fluorescence, 3 h; actives 6.5% (n = 47,000)
USP8 block: inhibitors of human USP8 deubiquitinase | AID 1645853 | inhibition, % at 20 µM | P40818 | actives 4.2% (n = 47,000) | purified USP8, Ub-rhodamine cleavage fluorescence, 30 min
USP28 block: human USP28 deubiquitinase inhibition | purified USP28, Ub-rhodamine cleavage fluorescence, 30 min | inhibition, % at 25 µM | actives 3% (n = 47,000)
USP10 block: inhibitors of human USP10 deubiquitinase; inhibition, % at 20 µM; actives 1.1% (n = 47,000); purified USP10, Ub-rhodamine fluorescence, 60 min
Hits are given with their value; n = inactive; x = not tested or not shown. Most compounds without a hit are left out; they make up all but 13% or so of the library. No stated cut-off is given here; in the data, active means inhibition above about 30%; inactive means the rest.

SMILES	USP7 block	USP30 block	USP17 block	USP8 block	USP28 block	USP10 block
COc1ccc(OC)c(NC(=O)CN2CCCN(Cc3ccc(F)cc3)S2(=O)=O)c1	n	n	x	n	n	n
CC1(C(=O)NC2CCCC2)CCC(=O)N1c1ccc(F)cc1F (centres undefined)	n	n	n	n	n	n
CC1c2cc3c(cc2CCN1CC(=O)Nc1cc(Cl)ccc1-n1cncn1)OCCCO3 (centres undefined)	n	n	n	47	n	n
COC(=O)c1cc2c(ccn2C)n1Cc1ccccc1OC	n	n	n	70	n	n
Cn1cc(CN2CCc3nc(-c4ccccn4)[nH]c(=O)c3C2)cn1	n	n	n	n	n	n
O=S(=O)(c1ccccc1)N1CCC2(CN(Cc3cccc(F)c3)C2)C1	n	n	n	n	n	n
Cc1cccc(C(C)C)c1NC(=O)COC(=O)c1cc2ccccc2oc1=O	n	n	n	n	n	n
CC(=O)N1[C@@H]2CN(C(=O)c3cccc(=O)[nH]3)[C@@H]3CCC[C@H]1[C@]3(C)C2	n	n	n	n	n	n
NC(N)=NCCC(=O)N1CCn2nc(-c3ccc4ccccc4c3)cc2C1	n	40	n	n	45	n
O=c1[nH]c(C2CCN(S(=O)(=O)c3ccc(S(=O)(=O)N4CCOCC4)cc3)CC2)nc2c1nnn2Cc1ccc(F)cc1	30	n	n	89	n	45
CCC(CO)NC(=O)c1nc2c(s1)CCCN2C(=O)C1CC1 (centres undefined)	n	n	n	n	n	n
COc1ccc2nc(C(=O)NCc3ccccc3)cn2n1	n	n	n	n	n	n
Cn1nc(C2CCN(C(=O)Cc3cccc(F)c3)CC2)c2nccnc21	n	n	34	82	n	n
COc1ccc(-c2cc(N3CCC(NC(=O)c4ccccn4)C3)n[nH]2)cc1 (centres undefined)	n	n	n	n	n	n
Cc1ccc2cc(CCNC(=O)c3ccccc3Br)c(=O)[nH]c2c1	n	n	48	n	n	n
O=C(c1nnn(-c2ccccc2)n1)N1CCC(Cc2ccccc2)CC1	n	31	n	n	39	n
COc1ccc(NC(=O)c2nnc(C(=O)NCCN3CCCCCC3)s2)cc1	n	52	46	n	n	n
O=C(NCC1(O)CCc2ccccc21)c1ccc2c(c1)OCO2 (centres undefined)	n	33	n	n	n	n
COc1ccccc1CNC(=O)Cc1cc(-c2ccc(F)cc2)on1	n	n	n	n	n	n
O=C(c1nnn(Cc2ccc(Cl)cc2)c1-n1cccc1)N1CCSCC1	n	n	n	n	36	n
O=C(Cc1cc(-c2ccc(F)cc2)on1)NCc1ccccc1	n	n	60	n	n	n
CNc1nc(C2CCCN2S(=O)(=O)c2ccc(C)c(C)c2)nc2c1CCN(C(C)=O)C2 (centres undefined)	n	n	n	n	n	n
CCn1c(SCC(=O)c2c(N)n(CC(C)C)c(=O)n(C)c2=O)nnc1-c1ccccc1	n	n	58	n	n	n
O=C(Cn1c(N2CCC(Cc3ccccc3)CC2)nc2ccccc21)c1ccccc1	n	42	n	n	n	n
Cc1cc(F)ccc1NC(=O)C1CCN(c2cnc(N3CCCCC3)nc2)CC1	n	n	n	30.6	33.2	n
SMILES	USP7 block	USP30 block	USP17 block	USP8 block	USP28 block	USP10 block
COC(=O)c1ccc(S(=O)(=O)N(Cc2ccc(C(N)=O)cc2)C2CC2)cc1	n	n	n	n	n	n
O=C(c1ccncc1)N1CCC(c2c[nH]c3ccccc23)(c2c[nH]c3ccccc23)CC1	n	n	47.0	n	n	n
Cc1noc(C)c1CN1CCN(C(=O)NCc2ccco2)CC1	n	n	n	n	n	n
COc1cccc(NC(=O)Nc2nccn(-c3ccc(F)cc3)c2=O)c1	n	n	54	n	n	n
Cc1ccc(C2CC(=O)C3=C(C2)Nc2ccccc2N(C(=O)C(F)(F)F)C3c2ccc(OCc3ccccc3)cc2)cc1 (centres undefined)	n	n	n	n	n	n
Oc1ccc(Br)cc1CNc1ccc(F)cc1	n	n	53	85	60	n
COCC(C)n1c(C)cc(C(=O)CSc2nnc(-c3ccco3)n2-c2ccccc2)c1C (centres undefined)	n	n	n	n	n	n
COc1ccc(NC(=O)CSc2nc3ccccc3c3nc(C)nn23)cc1	n	n	n	n	n	n
